Laboratory results from PubChem BioAssay (NCATS).
Records with an inconclusive call do not appear. Where a call stands in place of a potency, no number is given. A number with no mark means an inactive call. The source made the active and inactive calls. The call rests on the fitted dose curve; in most records, active means well fitted inhibition curve with a large enough effect; inconclusive means small, poorly fitted or top-dose-only effect; inactive means no such curve, though single readings can be large or run the other way.

System: Zika virus NS2B-NS3 protease (unlinked complex)
Assay: Primary screen GU Rhodamine qHTS for Zika virus inhibitors: Unlinked NS2B-NS3 protease assay (AID 1347159); further: nearly all actives have a fitted effect of over 60% in size
Conditions: Recombinant ZIKV NS2B-NS3 protease, Rhodamine110 substrate fluorescence; series mostly up to 107 µM
From the text: Avindra Nath, Ph.D., National Institute of Neurological Disorders and Stroke (NINDS), Bethesda, MD
Radhakrishnan Padmanabhan, Ph.D., Georgetown University (GU), Washington D.C.
Zika Virus causes congenital defects, including microcephaly and is associated with Guillain-Barre syndrome, eningoencephalitis and myelitis in infected adult. […] Using a target-based approach, we hope to establish a screening paradigm to uncover novel, cell-active NS2B-NS3 protease (Zika Virus) specific inhibitors from NCATS' collection of small molecules using qHTS.
Four assay panel was created to identify potential Zika Virus inhibitors. Namely, (1) GU unlinked NS2B-NS3 AMC tagged protease qHTS, (2) GU unlinked NS2B-NS3 Rhodamine tagged protease qHTS, (3) NINDS linked NS2B-NS3 AMC tagged protease qHTS, (4) NINDS linked NS2B-NS3 Rhodamine tagged protease qHTS. Active compounds were re-acquired and re-screened to confirm inhibition. Inhibitors were further screened against various confirmatory and counterscreens in dose response format.
Early Translation Branch (ETB)
National Center for Advancing Translational Sciences (NCATS), Rockville, MD
National Institute of Health (NIH), Bethesda, Maryland
Padmanabhan lab provided the NS2B hydrophilic domain and NS3 protease domain in a noncovalent complex used for the unlinked assay. Control compound aprotinin is obtained from Thermo Scientific (#78432; Waltham, Massachusetts). Rhodamine110 substrate ([N-Cbz]-Nle-Lys-Arg-Arg-Rhod110-Arg-Arg-Lys-Nle-[N-Cbz]) was purchased from either Genscript or Bachem.
1536-well Protease (Rhodamine110 Substrate) Assay:
Briefly, 3 microL of enzyme (25 nM final concentration), in assay buffer (10 mM Tris-HCl pH 8.0 with 0.01% Tween 20) were dispensed into a 1,536-well solid-bottom black plate (Greiner Bio One, Monroe, NC). Twenty-three nL of compounds (final concentration range 7.28 nM to 114 microM) or control Aprotinin (final concentration range 3.47 nM to 114 microM) were transferred via Wako Pin-tool (Wako Automation, Richmond, VA). Samples were incubated (room temperature, protected from light) for 15 minutes followed by a 1 microL Rhodamine110 substrate addition (1.5 microM final concentration). Plates were then immediately read on a ViewLux High-throughput CCD imager (PerkinElmer, Waltham, MA) equipped with FITC fluorescence optics (480(20) nm excitation, 540(25) nm emission), then incubated (room temperature, protected from light) for 15 minutes (~15% conversion). The change in fluorescence intensity over the 15-minute reaction period was normalized against no-inhibitor and no-enzyme controls and the resulting percent inhibition data were fitted to a 4-parameter Hill equation. Aprotinin was used as intraplate control.
Potency means the concentration at half of the fitted maximal effect.

SMILES | Potency | activity change, negative = inhibition
C/C=C(\C)C(=O)OC1CC2C(C)(C)OC(=O)CC(OC(C)=O)C2(C)C2CC(OC(=O)C(C)C)C3(C)C(c4ccoc4)CC4OC43C12C (stereo not given) | inactive | 
COC(=O)C1(C)CCC(O)C2(C)c3cc(O)c(C(C)C)cc3C(O)C(OC(C)=O)C12 (stereo not given) | inactive | 
COC(=O)C1(C)CCC(=O)C2(C)c3c(O)cc(C(C)C)cc3C(O)C(OC(C)=O)C12 (stereo not given) | inactive | 
COc1cc(CCNCc2ccccc2O)c(OC)cc1C#N | inactive | 
C=C(CO)C(=O)O[C@H]1C/C(C)=C/CC/C(CO)=C/[C@H]2OC(=O)C(=C)[C@H]12 | inactive | 
COC1CC(OC2CCC3(C)C(=CCC4C3CCC3(C)C(C(C)OC5OC(COC6OC(CO)C(O)C(O)C6O)C(O)C(O)C5O)CCC43O)C2)OC(C)C1OC1OC(C)C(O)C(OC)C1O (stereo not given) | inactive | 
CCC(C)(OC(C)=O)C(=O)O[C@H]1[C@H](OC(C)=O)C[C@@H]2[C@@](C)([C@@H]3C[C@H]4C=CO[C@H]4O3)[C@H](C)C[C@H](OC(C)=O)[C@@]2(COC(C)=O)[C@@]12CO2 (stereo not given in full) | inactive | 
COc1ccccc1CN[C@H]1C2CCN(CC2)[C@H]1C(c1ccccc1)c1ccccc1 | inactive | 
CC(=O)OC1CC(O)C2(C)C(CC(OC(C)=O)C3(C)C2CCC2(C)C(c4ccoc4)C(=O)C4OC423)C1(C)C (stereo not given) | inactive | 
COc1cc(C(=O)O[C@H]2[C@@H]3C=CO[C@@H](O[C@@H]4O[C@H](CO)[C@@H](O)[C@H](O)[C@H]4O)[C@@H]3[C@@]3(CO)O[C@@H]23)ccc1O | inactive | 
Cc1c(Cl)cccc1S(=O)(=O)Nc1nc(CC(=O)N2CCN(C)CC2)cs1 | inactive | 
CC(C)C1(OO)C=C2C(=O)CC3C(C)(C(=O)O)CCCC3(C)C2CC1 (stereo not given) | inactive | 
CC[C@H]1CN2CC[C@H]1C[C@@H]2[C@@H](O)c1ccnc2ccc(OC)cc12 | inactive | 
CO[C@@H]1[C@H](O)[C@@H](O[C@@H]2C[C@H]3CC[C@@H]4C(CC[C@]5(C)[C@@H](C6=CC(=O)OC6)CC[C@]45O)[C@@]3(C)[C@H](O)C2)O[C@H](C)[C@@H]1O[C@@H]1O[C@H](CO)[C@@H](O)[C@H](O)[C@H]1O (stereo not given in full) | inactive | 
COC1C(O)C(OC2CCC3(C=O)C(CCC4C3CCC3(C)C(C5=CC(=O)OC5)CCC43O)C2)OC(C)C1OC1OC(CO)C(O)C(O)C1O (stereo not given) | inactive | 
CN1C(=O)c2ccccc2NC(=O)[C@]12O[C@@H]2c1ccccc1 | inactive | 
COc1cc(C)[nH]c(=O)c1CNC(=O)c1c(C)n([C@H](C)C2CCOCC2)c2ccccc12 | inactive | 
COC1CC(O[C@H]2CC[C@]3(C=O)C4CC[C@]5(C)[C@@H](C6=CC(=O)OC6)CC[C@]5(O)[C@@H]4CC[C@]3(O)C2)OC(C)C1O[C@@H]1O[C@H](CO)[C@@H](O)[C@H](O)[C@H]1O (stereo not given in full) | inactive | 
CCN1CC2(COC)C3[C@@H](OC)C4C1C3(C1C[C@]3(O)[C@H](OC(=O)c5ccccc5)C1[C@]4(OC(C)=O)[C@@H](O)[C@@H]3OC)[C@H](OC)C[C@H]2O (stereo not given in full) | 89.1 µM (active) | 
C[C@]12CC[C@H]3[C@@H]([C@H](O)CC4=CC(=O)CC[C@@]43C)[C@@H]1CC[C@@H]2O | inactive | 

SMILES | Potency | activity change, negative = inhibition
COC1CC(=O)C23C(=O)NC(CC(C)C)C2C(C)=C(C)C(OO)C3/C=C(\C)CCC(O)C1O (stereo not given) | inactive | 
C/C=C(\C)C(=O)OC1CC2C(CC=C3CC(OC4CC(OC)C(OC5CC(OC)C(OC6OC(C)C(OC7OC(CO)C(O)C(O)C7O)C(OC)C6O)C(C)O5)C(C)O4)CCC32C)C2(O)CCC(C(C)=O)C12C (stereo not given) | inactive | 
COCC1OC(=O)c2coc3c2C1(C)C1=C(C3=O)C2CCC(=O)C2(C)CC1O (stereo not given) | inactive | 
COC1CC(O[C@H]2CC[C@@]3(C)C(=CCC4C3C(O)[C@@H](O)[C@]3(C)[C@@H](C(C)=O)CC[C@]43O)C2)OC(C)C1OC1CC(OC)C(OC2OC(C)C(O)C(O)C2O)C(C)O1 (stereo not given in full) | inactive | 
CN1C(=O)c2ccccc2NC(=O)C1Cc1ccccc1 (stereo not given) | inactive | 
O=C1C[C@@H]2OCC=C3CN4CC[C@]56c7ccccc7N1[C@H]5[C@H]2[C@H]3C[C@H]46 | inactive | 
N#C[C@@H](O[C@@H]1O[C@H](CO[C@@H]2O[C@H](CO)[C@@H](O)[C@H](O)[C@H]2O)[C@@H](O)[C@H](O)[C@H]1O)c1ccccc1 | inactive | 
C=C[C@H]1CN2CC[C@H]1C[C@@H]2[C@@H](O)c1ccnc2ccccc12 | inactive | 
COC(=O)N1CCN(C(=O)Cc2ccc(Cl)c(Cl)c2)[C@@H](CN2CCCC2)C1 | inactive | 
CCCCCCn1c(=O)c(C(=O)Nc2ccc(C(=O)OCCC)cc2)c(O)c2ccccc21 |  | -4.23% [at 19.1 µM]
CC1C/C=C/C(O)C(O)CC/C=C/c2cc(O)cc(O)c2C(=O)O1 (stereo not given) | inactive | 
C[C@@H]1C(=O)O[C@H]2[C@H](O)[C@@]34[C@@H]5OC(=O)[C@@]3(O[C@@H]3OC(=O)[C@@H](O)[C@@]34[C@H](C(C)(C)C)[C@H]5O)[C@@]12O | inactive | 
CCC1NC(=O)C2C(Cl)C(Cl)CN2C(=O)C(C(C)O)NC(=O)CC(c2ccccc2)NC(=O)C(CO)NC1=O (stereo not given) | inactive | 
Cc1cn(C[C@H](N)C(=O)O)c(=O)n(Cc2cc(-c3ccccc3)sc2C(=O)O)c1=O | inactive | 
C=C(C)[C@H]1O[C@H]2CC[C@@]3(C)[C@@](O)(CC[C@H]4[C@@H]5OC(C)(C)[C@H]6C[C@@H]7C(=C)Cc8c(Cl)cc9[nH]c(c5c9c8[C@@]76O)[C@@]43C)[C@]23O[C@@H]3[C@H]1O | inactive | 
C[C@@]1(C(=O)O)CC[C@]2(C)CC[C@]3(C)C4=CC(=O)c5cc(O)c(O)cc5[C@]4(C)CC[C@@]3(C)[C@@H]2C1 | 3.98 µM (active) | 
C=C1[C@@H]2CC[C@@]3(C)[C@H](c4ccoc4)OC(=O)C[C@]13O[C@H]1CC(=O)C(C)(C)[C@H](C(OC(C)=O)C(=O)OC)[C@]12C (stereo not given in full) | inactive | 
CC(=O)OC1CC(O)C(C)(C)C2CC(OC(C)=O)C3(C)C(CCC4(C)C(c5ccoc5)C(=O)C5OC543)C12C (stereo not given) | inactive | 
CN1CCC[C@@H]1Cc1c[nH]c2ccc(Nc3ncccc3[N+](=O)[O-])cc12 | inactive | 
COC1CC(OC2CCC3(C=O)C(CCC4C3CCC3(C)C(C5=CC(=O)OC5)CCC43O)C2)OC(C)C1OC1OC(CO)C(O)C(O)C1O (stereo not given) | inactive | 
